Experimental data reported in article PMC4336329 (PLoS ONE, 2015).
In all, about 310,000 compounds went through this assay and about 2,200 (0.71%) showed an effect of 50% or more. Effects have a minus sign here. What follows is part of a selection rich in strong results, with near analogues and random picks from the rest.

Each molecule was assayed against human ether-à-go-go-related gene (hERG) potassium channel (human, UniProt Q12809) (assay: primary screen, population patch clamp on CHO cells stably expressing hERG; higher = less effect of the substance).
Sequence of human ether-à-go-go-related gene (hERG) potassium channel (Q12809 whole entry, looked up): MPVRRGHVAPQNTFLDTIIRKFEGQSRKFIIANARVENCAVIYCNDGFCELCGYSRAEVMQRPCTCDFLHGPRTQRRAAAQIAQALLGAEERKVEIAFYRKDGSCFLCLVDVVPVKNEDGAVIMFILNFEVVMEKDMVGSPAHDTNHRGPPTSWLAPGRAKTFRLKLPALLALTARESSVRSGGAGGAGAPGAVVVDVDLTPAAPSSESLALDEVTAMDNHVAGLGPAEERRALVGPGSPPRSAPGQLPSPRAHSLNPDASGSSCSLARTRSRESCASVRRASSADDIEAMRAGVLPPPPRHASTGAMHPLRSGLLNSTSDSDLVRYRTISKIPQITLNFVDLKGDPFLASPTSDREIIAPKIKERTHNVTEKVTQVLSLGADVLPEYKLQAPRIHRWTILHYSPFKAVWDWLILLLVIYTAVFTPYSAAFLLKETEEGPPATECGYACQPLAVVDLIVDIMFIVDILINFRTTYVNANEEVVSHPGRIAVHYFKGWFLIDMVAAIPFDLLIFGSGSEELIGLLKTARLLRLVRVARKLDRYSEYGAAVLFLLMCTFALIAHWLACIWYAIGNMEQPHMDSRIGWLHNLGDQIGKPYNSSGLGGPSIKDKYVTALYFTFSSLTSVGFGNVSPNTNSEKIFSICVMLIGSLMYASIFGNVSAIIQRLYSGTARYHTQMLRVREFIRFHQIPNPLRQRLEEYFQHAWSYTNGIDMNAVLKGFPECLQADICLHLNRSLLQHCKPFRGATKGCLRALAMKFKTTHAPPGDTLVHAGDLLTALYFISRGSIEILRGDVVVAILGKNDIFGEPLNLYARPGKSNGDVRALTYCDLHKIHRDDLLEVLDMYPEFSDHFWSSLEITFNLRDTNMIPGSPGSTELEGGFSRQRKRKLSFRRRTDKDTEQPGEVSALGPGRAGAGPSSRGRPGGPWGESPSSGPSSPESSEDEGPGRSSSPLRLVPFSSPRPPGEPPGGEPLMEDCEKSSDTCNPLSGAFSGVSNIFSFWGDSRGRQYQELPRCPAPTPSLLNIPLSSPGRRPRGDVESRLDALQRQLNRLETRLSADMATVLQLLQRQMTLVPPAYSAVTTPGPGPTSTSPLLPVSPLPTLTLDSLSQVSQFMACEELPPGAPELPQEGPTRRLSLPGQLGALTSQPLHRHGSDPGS
Procedure: Briefly, Chinese hamster ovary (CHO) cells stably expressing the hERG channel were dislodged from tissue culture flasks and dispensed into PPC plates. […] During the recording, background leak currents were estimated by a 100 ms step to -80 mV from an initial holding potential of -70 mV and subtracted from the subsequent current measurement. The campaign was conducted in two phases using slight differences in recording protocol. In the first phase, the initial voltage pulse used a 100 ms step to -30 mV from a holding potential of -70 mV, a 2 s conditioning step to +25 mV, and a 2 s test step to -30 mV. During the second phase of the screen, the potential during the conditioning step was raised to +45 mV. In both phases of the campaign, a secondary voltage pulse was applied using the same parameters as the second phase initial pulse. The initial and secondary pulses were applied in the absence of compound, and upon application of 1 μM and 10 μM test concentrations. Small molecule effects on hERG current density were quantified by […].

Compound | hERG current change (%, negative = inhibition) at 1uM [%]
O=c1[nH]c2cc3c(cc2cc1CN(Cc1ccco1)C(=S)NCC1CCCO1)OCCO3 (stereo not drawn) | 15.1
Cc1cc(OCCN2CC(C)OC(C)C2)ccc1[N+](=O)[O-].O=C(O)C(=O)O (stereo not drawn) | -5.36
O=C(NCCN1CCOCC1)/C(=C\c1ccc(F)cc1)NC(=O)c1ccccc1 | -51.7
CC(C)Oc1cccc(C(=O)C2CCCN(Cc3cccn3-c3cccnc3)C2)c1 (stereo not drawn) | 12.4
COCCNC(=S)N(CCN(C)C)Cc1cc2cc3c(cc2[nH]c1=O)OCO3 | 15.5
Cc1n[nH]c(=O)nc1N/N=C/c1cccs1 | 14.8
CCOc1ccc(C(=O)N2CCCN(C(=O)c3ccc(OCC)cc3)CC2)cc1 | -69.3
COc1ccc2nc(C)cc(N3CCN(S(=O)(=O)c4ccccc4F)CC3)c2c1 | -62.2
CCCCn1c2c(c(=N)c3ccccc31)CCC2.I | -16.6
COc1nnc(-c2ccc(C)cc2)c2ccccc12 | 13.6
COc1ccc(C(=O)Nc2c(C)ccc3nsnc23)cc1[N+](=O)[O-] | 3.23
CN(CC1CCCCO1)C(=O)c1cc(COc2ccc(F)cc2Cl)on1 (stereo not drawn) | -74.4
O=C(Nc1ccccc1N1CCCC1)c1cc(S(=O)(=O)N2CCOCC2)ccc1Cl | -9.58
COC(=O)c1scc(C)c1S(=O)(=O)Nc1ccc(C)cc1 | 12.7
CN(C)CCCn1c(SCC(=O)N2CC(=O)Nc3ccccc32)nc2ccccc2c1=O | 9.8
COc1ccccc1N1CCN(S(=O)(=O)c2cc(Br)cnc2N)CC1 | 15.3
Cc1cc(F)ccc1S(=O)(=O)Nc1ccc(O)c(Sc2ncn[nH]2)c1 | 20.6
Fc1ccc(Cn2nnc(-c3ccc(Cl)cc3)n2)cc1 | 11.5
CCN(CC)CC(=O)Nc1ccc(Cl)cc1C(=O)c1ccccc1 | 6.87
COc1cc(NC(=O)CCS(=O)(=O)c2ccc3nc(C)sc3c2)cc(OC)c1OC | 15.8
CCOc1ccccc1Nc1nc(N)nc(CSc2nncn2C)n1 | 9.75
CCOc1ccccc1C(=O)NCC(=O)NC(C)c1ccc(-n2ccnc2)cc1 (stereo not drawn) | -58.3
Cc1ccc(-c2nnc3n2N=C(c2ccc(Br)cc2)CS3)cc1 | 4.56
COc1ccccc1CCCNC(=O)C1CCC(=O)N(CCc2ccc(Cl)cc2)C1 (stereo not drawn) | -3.88
O=c1[nH]c(CN2CCN(S(=O)(=O)/C=C/c3ccccc3)CC2)nc2ccccc12 | -18.2
Cc1cccc(NC(=O)CCN2CCN(C/C=C/c3ccccc3)CC2)c1.Cl | -82.5
Cc1ccc(NC(=O)N2CCCCCC2)cc1 | 0.321
CN(C)c1ccc(NC(=O)CN2CCN(CC(=O)Nc3ccc(F)cc3)CC2)cc1 | -61.1
Cc1ccc(C)c(S(=O)(=O)NCC(=O)NCc2ccco2)c1 | 4.55
CCOc1ccc(S(=O)(=O)NN=C2CCN(C(C)=O)CC2)cc1 | 2.55
